About 83,000 compounds went through this panel and 20% of them were active in at least one assay; those are over-represented in the sample as a whole.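 Note: values are percent growth. 100 is the growth of untreated cells, values between 100 and 0 indicate rising inhibition; between -100 and 0 indicates cell death.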 Values without a mark were called inactive. Activity calls are given as the source filed them. The calls were made as follows: active = growth percent below 10; inactive = the rest.

Test systems include RPMI-8226 leukemia; OVCAR-8 ovarian; OVCAR-5 ovarian; OVCAR-4 ovarian; SK-OV-3 ovarian; IGROV1 ovarian; OVCAR-3 ovarian; HS 578T breast; NCI/ADR-RES ovarian; T-47D breast; BT-549 breast; SW-620 colon; HCT-116 colon; HCC-2998 colon; MDA-MB-435 melanoma; MCF7 breast; KM12 colon.
Experiment in all cases: NCI-60 one-dose screen, 48 h (100 = growth as untreated, 0 = no growth, -100 = all killed)
What all share (settings): 10 µM unless noted

On to `COc1ccc(Nc2nc(N)nc3c(=O)[nH]ccc23)cc1`, for which the growth in the test on RPMI-8226 leukemia is 97.3%; with OVCAR-8 ovarian, 107%; in the test on OVCAR-5 ovarian, 107%; in the test with OVCAR-4 ovarian, 111%; in the test with SK-OV-3 ovarian, 107%; in the test on IGROV1 ovarian, 87.5%. For the same compound, the growth was 113% in the test on OVCAR-3 ovarian; 118% with HS 578T breast; 100% in the test on NCI/ADR-RES ovarian; 96.6% in the test with T-47D breast; 102% in the test on BT-549 breast; 99.5% in the test with SW-620 colon. Also, the growth is 83.7% in the test with HCT-116 colon and 107% in the test with HCC-2998 colon.

For `O=C(O)c1ccccc1Oc1cc(-c2ccco2)nc(OCCN2CCOCC2)n1`, the growth was 99.8% in the test on RPMI-8226 leukemia; 105% in the test on OVCAR-8 ovarian; 99.6% with OVCAR-5 ovarian; 108% with OVCAR-4 ovarian; 99.8% in the test with SK-OV-3 ovarian; 103% in the test with IGROV1 ovarian. Besides, the growth with OVCAR-3 ovarian is 126%; in the test on HS 578T breast, 112%; with NCI/ADR-RES ovarian it was 99.7%; in the test with T-47D breast, 97.2%; with BT-549 breast, 96.6%; with MDA-MB-435 melanoma it was 101%. Besides, the growth is 115% in the test with SW-620 colon; 102% in the test with MCF7 breast; 97.9% with HCT-116 colon; 108% in the test on HCC-2998 colon; 111% in the test on KM12 colon.

With `Cc1nn(-c2ccccc2)c2nc3c(nc12)C1=NCCN1C(c1ccc(Cl)cc1)N3` (configuration not stated), the growth in the test on RPMI-8226 leukemia was 45.6%; in the test with OVCAR-8 ovarian, 87.5%; in the test with OVCAR-5 ovarian, 91%; in the test on OVCAR-4 ovarian it was 80.3%; with SK-OV-3 ovarian it was 104%; in the test on IGROV1 ovarian it was 88.8%. In addition, the growth in the test with OVCAR-3 ovarian was 95.4%; in the test with HS 578T breast it was 60.7%; in the test with NCI/ADR-RES ovarian it was 98.6%; with T-47D breast, 75.1%; with BT-549 breast, 98.3%; in the test on MDA-MB-435 melanoma, 51.5%. Moreover, the growth was 76.6% with SW-620 colon; 35.3% with MCF7 breast; 68.8% with HCT-116 colon; -25.2% (active) in the test on HCC-2998 colon; 66% in the test with KM12 colon.

`COc1ccc2nc(-c3ccc(-c4noc(-c5ccc(Cl)cc5)n4)cc3)[nH]c2c1`: the growth with RPMI-8226 leukemia is 101%; in the test on OVCAR-8 ovarian, 74.1%; in the test with OVCAR-5 ovarian it was 92.6%; in the test with OVCAR-4 ovarian it was -25.9% (active); in the test with SK-OV-3 ovarian it was 90.7%; in the test on IGROV1 ovarian, 78.1%. Further, the growth is 64.9% in the test with OVCAR-3 ovarian; 62.1% in the test with HS 578T breast; 47.1% with NCI/ADR-RES ovarian; 67.3% in the test on T-47D breast; 74.8% with BT-549 breast; 60.2% with MDA-MB-435 melanoma. The growth was 49.6% with SW-620 colon; 46.4% in the test on MCF7 breast; 51.3% with HCT-116 colon; 93.6% in the test on HCC-2998 colon; 53.3% in the test on KM12 colon.

As for `CN(C)c1ccc(/C=C\c2cccc[n+]2C)cc1`, the growth is 3.96% (active) in the test with RPMI-8226 leukemia; 28.6% with OVCAR-8 ovarian; 49.5% in the test with OVCAR-5 ovarian; 34.1% in the test on OVCAR-4 ovarian; 42.2% with SK-OV-3 ovarian; 68.8% with IGROV1 ovarian. Also, the growth in the test on OVCAR-3 ovarian was 9.08% (active); in the test with HS 578T breast, 61.5%; with NCI/ADR-RES ovarian, 105%; in the test with T-47D breast, 14.6%; with BT-549 breast, 20.1%; in the test on MDA-MB-435 melanoma it was 33.6%. The growth with SW-620 colon is 22.4%; with MCF7 breast it was 39.3%; in the test on HCT-116 colon it was 19.3%; with HCC-2998 colon, 35.7%; with KM12 colon, 6.97% (active).

As to `COc1ccc(-c2nc3ccccc3n3cccc23)cc1`, the growth is 75.6% in the test with RPMI-8226 leukemia; 103% in the test on OVCAR-8 ovarian; 113% in the test with OVCAR-5 ovarian; 99.8% in the test on OVCAR-4 ovarian; 122% in the test on SK-OV-3 ovarian; 47.1% in the test on IGROV1 ovarian. For the same compound, the growth is 101% in the test on OVCAR-3 ovarian; 111% in the test with HS 578T breast; 107% in the test with NCI/ADR-RES ovarian; 107% in the test with T-47D breast; 95.4% in the test with BT-549 breast; 126% with MDA-MB-435 melanoma. In addition, the growth is 101% in the test with SW-620 colon; 81.9% in the test with MCF7 breast; 92% with HCT-116 colon; 110% in the test on HCC-2998 colon; 99% in the test with KM12 colon.

For `O=C(Nc1ccc(Br)cc1)c1ccc(Cl)c(Cl)c1`, the growth in the test with RPMI-8226 leukemia is -6.3% (active); with OVCAR-8 ovarian, 89.3%; with OVCAR-5 ovarian, 72%; in the test on OVCAR-4 ovarian, 28.8%; with SK-OV-3 ovarian, 63.7%; in the test on IGROV1 ovarian, 66.7%. Moreover, the growth in the test on OVCAR-3 ovarian was 16%; in the test with HS 578T breast, 79.6%; in the test on NCI/ADR-RES ovarian, 36.6%; in the test with T-47D breast, 5.65% (active); in the test on BT-549 breast, 60.6%; in the test on MDA-MB-435 melanoma, 31.4%. The growth in the test on SW-620 colon is 34.7%; in the test with HCT-116 colon it was 20.8%; with HCC-2998 colon, 67.7%; in the test on KM12 colon, 9.99% (active).

As for `COC(=O)c1ccc2c(c1)nc(-c1cc3ccccc3[nH]c1=O)n2-c1cc(C(C)(C)C)[nH]n1`, the growth in the test on RPMI-8226 leukemia is 22%; with OVCAR-8 ovarian, 54%; with OVCAR-5 ovarian it was 96.6%; with OVCAR-4 ovarian, 86.7%; with SK-OV-3 ovarian it was 105%; with IGROV1 ovarian, 44.7%. Besides, the growth is 94.5% in the test with OVCAR-3 ovarian; 39.3% in the test on HS 578T breast; 2.6% (active) in the test on NCI/ADR-RES ovarian; 59.3% in the test with T-47D breast; 54.6% in the test with BT-549 breast; 46.4% with MDA-MB-435 melanoma. The growth with SW-620 colon is 61.8%; in the test on MCF7 breast, 58.1%; with HCT-116 colon, 51.1%; in the test on HCC-2998 colon it was -10.1% (active); in the test with KM12 colon, 44.3%.

For the origin of these results see PubChem BioAssay (NCI).
